# Assay outcomes deposited in PubChem BioAssay by National Center for Advancing Translational Sciences (NCATS).
# B2AR arrestin: beta2AR (human) beta-arrestin recruitment activity; P07550; beta-arrestin recruitment to beta2AR, cell-based reporter; Potency, µM (series often up to 46.1 µM), without a hit: at the top dose activation, actives largely listed as activators; 330,000 compounds, 0.02% hits;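 further: potency means the concentration at half of the fitted maximal effect; 0% = DMSO controls and full agonism = EC100 isoproterenol or metaproterenol; nearly all actives have a fitted effect of over 65% in size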
# Target sequence (P07550 whole entry, looked up): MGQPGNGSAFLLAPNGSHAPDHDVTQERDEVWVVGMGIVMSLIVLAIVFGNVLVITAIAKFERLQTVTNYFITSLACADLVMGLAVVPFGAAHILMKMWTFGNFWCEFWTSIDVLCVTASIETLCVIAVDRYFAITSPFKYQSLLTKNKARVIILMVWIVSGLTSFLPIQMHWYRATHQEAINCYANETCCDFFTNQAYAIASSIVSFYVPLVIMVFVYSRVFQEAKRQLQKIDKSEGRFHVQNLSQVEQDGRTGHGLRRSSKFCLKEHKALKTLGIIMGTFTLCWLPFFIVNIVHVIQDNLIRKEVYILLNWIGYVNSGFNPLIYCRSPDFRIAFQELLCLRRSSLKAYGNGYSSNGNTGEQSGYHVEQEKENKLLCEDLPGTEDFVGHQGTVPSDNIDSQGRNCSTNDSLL
# Mito fusion yeast: inhibitors of mitochondrial division or activators of mitochondrial fusion; S. cerevisiae fusion-defective mutant growth rescue, CellTiterGlo 48 h; Potency, µM (titrated, usually from 46.1 µM), inactives show at the highest dose growth rescue (activation), usual class: activators; AID 485298; 320,000 compounds, 0.23% hits; further: potency means the concentration at half of the fitted maximal effect; % of control where 0% means no effect; nearly all actives have a fitted effect of over 45% in size
#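 Luminescent cell viability in 1536-well qHTS format served as the measure of rescued growth in ts fusion-mutant S. cerevisiae cultured on non-fermentable YPEG for 48 hours at 37C.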
# uPA generation: cell surface uPA generation inhibition | cell surface uPA generation assay, qHTS | AID 540303 | Potency, µM (titrated, usually from 38.3 µM), for inactives: top-dose activity change, negative = inhibition, actives largely listed as inhibitors | 330,000 compounds, 0.31% hits; active means well fitted inhibition curve with a large enough effect; inconclusive means small, poorly fitted or top-dose-only effect; inactive means no such curve, though single readings can be large or run the other way; tested in mouse RAW 264.7 cells; further: potency means the concentration at half of the fitted maximal effect; on the % scale 0 is the no-effect control and ±100 the full control effect; nearly all actives have a fitted effect of over 55% in size
# ClpP mod: qHTS Assay for Activators of ClpP; ATP-dependent Clp protease proteolytic subunit (Bacillus subtilis (strain 168)), P80244; purified B. subtilis ClpP, FRET peptide cleavage, 20 min; 340,000 compounds, 1.9% hits; Potency, µM (titrated, usually from 57.5 µM), for inactives: at the top dose activity change, negative = active; active means well fitted falling curve with a large enough effect; inconclusive means small, poorly fitted or top-dose-only effect; inactive means no such curve, though single readings can be large or run the other way; further: potency means the concentration at half of the fitted maximal effect; the source files actives as falling curves though it sought activators and does not explain the sign; nearly all actives have a fitted effect of over 65% in size
# Target sequence (P80244 whole entry, looked up): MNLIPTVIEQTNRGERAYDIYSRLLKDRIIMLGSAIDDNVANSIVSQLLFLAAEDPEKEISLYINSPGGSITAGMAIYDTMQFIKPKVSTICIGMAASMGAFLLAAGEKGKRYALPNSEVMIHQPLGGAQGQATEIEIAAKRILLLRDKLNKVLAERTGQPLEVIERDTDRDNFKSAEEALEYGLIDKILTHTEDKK
#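 FRET quenching reversal measured ClpP activation: 10 microg/mL B. subtilis ClpP at pH 8 with the FRET-FV decapeptide, read at 430 nm after 320 nm excitation. The 20-min minus 0-min signal was scaled between DMSO/no-enzyme wells and ADEP (5.8 microM final).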
# p53 reactivation: mutant p53 re-activation in reporter cells. 320,000 compounds, 0.063% hits. Potency, µM (series often up to 92.2 µM), for inactives: at the top dose activity change, positive = activation, actives largely listed as activators. H1299 p53-A138V BP100-luciferase reporter, luminescence, 24 h; further: potency means the concentration at half of the fitted maximal effect; % of control where 0% means no effect; nearly all actives have a fitted effect of over 45% in size
#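 p53-null H1299 cells stably carrying temperature-sensitive p53-A138V and a BP100-luciferase reporter were pinned with compounds (4-point, 1:5 series) and held 24 hrs at 37 deg C. Luminescence was read 10 min after detection reagent.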
# Giardia kill: Giardia lamblia killing | Giardia lamblia trophozoite viability | AID 540267 | 340,000 compounds, 0.15% hits | activity change, % at 7.66 µM, hits read low; in the data active means activity change below about -80%; inconclusive means between about -30% and that limit;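 further: parasites exposed to compound for two days anaerobically before the ATP read; on the % scale 0 is the no-effect control and ±100 the full control effect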
#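 Luminescence from cellular ATP indicates surviving trophozoites (100 cells/well) following 48 hrs anaerobic compound treatment at 37 deg C; signal develops 15-30 min at room temperature.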
# * hit, by the source's call; ? = inconclusive; nt = no result given. The list is not random: actives were taken first. Their share in the collection is about 2.1%. Unless noted, the call rests on the fitted dose curve; in most records, active means well fitted curve in the direction sought with a large enough effect; inconclusive means small, poorly fitted or top-dose-only effect, or another doubt; inactive means no such curve, though single readings can be large; an effect the other way counts as inactive or inconclusive.
SMILES,B2AR arrestin,Mito fusion yeast,uPA generation,ClpP mod,p53 reactivation,Giardia kill
CCCc1nnc(NC(=O)CCC(=O)O)s1,-0.2%,12.6µM*,-11.7%,0.1%,-2.5%,-22.9
COC(=O)c1cccc(S(=O)(=O)N(Cc2ccco2)Cc2cc3cc(OC)c(OC)cc3[nH]c2=O)c1,-0.2%,-2.7%,nt,28.2µM*,1.4%,0.8
CCOC(=O)c1c(-c2ccc(F)cc2)csc1NC(=O)CCN1C(=O)c2ccccc2C1=O,-0.5%,-0.4%,7.3%,-0.5%,2.9%,-3.7
Clc1ccc(-c2cn3cc(Br)ccc3n2)cc1Cl,-0.5%,12.2%,-6.3%,-4.5%,70.7%,1.5
COc1ccc(-c2nn(-c3ccccc3)cc2C(=O)O)cc1OC,10.3%,1.3%,-14.6%,25.1µM*,-0.9%,7.6
O=C(O)c1ccc2nc(-c3cc4cc(Cl)ccc4oc3=O)[nH]c2c1,nt,nt,nt,-28.0%,nt,nt
O=c1oc2c3c4c(cc2c2c1CCC2)OCCN4CCC3,-0.3%,9.1%,0.2%,17.8µM*,-7.7%,-17.5
c1ccn2cc(-c3ccc4c(c3)OCCO4)nc2c1,0.0%,-4.5%,3.16µM*,4.4%,-0.1%,?
COCCOC(=O)c1cc(C(=O)c2cc(F)ccc2O)coc1=N,0.0%,-0.2%,0.3%,15.8µM*,5.2%,-9.1
COCCCNC(=O)CC(NS(=O)(=O)c1ccc(C)cc1)c1ccc(OC)cc1 (configuration not stated),0.0%,-1.4%,-1.0%,0.3%,-3.5%,4.4
COc1cc2c(NC3CCN(C)CC3)nc(N3CCCN(C)CC3)nc2cc1OCCCCCN(C)C,nt,nt,nt,4.4%,nt,nt
CCCCN(CCCC)c1cc(C)nc(-c2ccccc2O)n1,-0.4%,1.1%,-7.1%,31.6µM*,-1.5%,-2.5
CCOC(=O)c1cnn(-c2nc(-c3ccc(F)cc3)cs2)c1C(F)(F)F,-0.3%,-3.0%,5.1%,31.6µM*,-1.1%,-5.0
Cc1cccc(N=Nc2c(C)c(C#N)c(O)[nH]c2=O)c1,-1.0%,-21.8%,-1.0%,nt,6.6%,-96.8*
Oc1ccc(NCc2ccccc2OCc2ccc(Cl)cc2)cc1,nt,nt,nt,1.2%,nt,nt
CCOC(=O)c1cc(-c2cccc(C(F)(F)F)c2)nc2nc(SC)[nH]c(=O)c12,1.4%,14.4%,-9.5%,0.0%,2.0%,7.3
O=C(CN1N=C(c2ccc(Cl)cc2)CCC1=O)NCc1ccc(F)cc1,nt,nt,nt,1.4%,nt,nt
COc1ccccc1N1CCN(C2C(=O)Nc3ccccc3-n3nnnc32)CC1 (configuration not stated),nt,nt,nt,-11.2%,nt,nt
c1ccc2c(c1)CCN(c1ncnc3c1[nH]c1ccccc13)C2,0.2%,12.9%,-11.2%,20µM*,-38.3%,-4.8
C/C(=N/Nc1cc(-c2ccccc2)nc(-c2ccccc2)n1)c1ccc(O)cc1,2.4%,-27.6%,-21.0%,-12.2%,-4.1%,19.7
c1ccc(-c2ccc3ccccc3n2)cc1,nt,nt,-21.3%,0.0%,nt,8.1
CCN(CC)CCCN(Cc1cc2cc3c(cc2[nH]c1=O)OCO3)C(=S)Nc1ccc(OC)cc1,-1.3%,-1.8%,-7.8%,nt,-3.6%,31.9
COCCNC(=S)N/N=C(\C)c1ccc(Cl)s1,10µM*,-12.5%,-1.0%,nt,2.7%,2.6
Cc1ccc(NC(=O)Cn2c(=O)n(-c3ccc(Cl)c(Cl)c3)c(=O)c3c(C)c(C)sc32)c(C)c1,nt,nt,nt,0.1%,nt,nt
Cc1c(C(=O)N2CCN(c3ccc([N+](=O)[O-])cc3)CC2)sc2ncn(CC(=O)N3CCOCC3)c(=O)c12,-0.3%,15.5%,0.0%,nt,-1.7%,-15.4
SMILES,B2AR arrestin,Mito fusion yeast,uPA generation,ClpP mod,p53 reactivation,Giardia kill
COc1ccc(C2CC(=O)c3c([nH]c(C(=O)OC4CCCCCC4)c3C)C2)cc1OC (configuration not stated),nt,nt,nt,-3.7%,nt,nt
Cc1ccc(-c2csc(NC(=O)c3cccc(N4C(=O)CCC4=O)c3)n2)o1,-0.9%,-3.7%,3.55µM*,-0.7%,-5.3%,-27.0
Cc1ccc(-c2csc(C(O)c3ccc(F)c(F)c3)n2)cc1C (configuration not stated),nt,nt,nt,0.7%,nt,nt
CCCCNc1c(-c2ccc(OC)c(SC(C)CC)c2)nc2ccc(C)cn12 (configuration not stated),-0.1%,nt,?,3.6%,-0.5%,-13.5
COc1ccc(N(C(=O)CCl)C(C(=O)NCCc2ccccc2)c2cccs2)cc1Cl (configuration not stated),-0.7%,8.3%,3.98µM*,0.6%,-21.0%,-25.7
COc1cc(N(C)C)c(OC)cc1C=O,nt,nt,nt,-8.0%,nt,nt
COc1cc2c(cc1NC(=O)Nc1ccc(C)cc1)oc1ccccc12,-0.1%,11.2%,0.9%,35.5µM*,12.0%,-8.9
O=C(c1cnc(N2CCCCC2)c2ccccc12)N1CCN(c2cccc(Cl)c2)CC1,nt,nt,nt,28.2µM*,nt,nt
O=C(CN1CCOCC1)Nc1c2c(nc3ccccc13)N(Cc1ccccc1)CC2,0.0%,-2.2%,-1.9%,22.4µM*,-6.1%,0.8
Cc1cn2c(=O)c(S(=O)(=O)NCCc3ccccc3)c(C)nc2s1,nt,nt,nt,28.2µM*,nt,nt
COc1cc(/C=C(/C#N)c2ccc(F)cc2)ccc1Oc1ccc([N+](=O)[O-])cn1,-1.0%,19.3%,-0.6%,31.6µM*,-1.1%,5.4
Cc1cccc2[nH]c(SCC(=O)N3CCOCC3)nc12,-0.4%,-3.7%,3.6%,1.4%,3.7%,1.0
CCc1n[nH]c2c1C(=O)CC(C)(C)C2,-2.2%,0.9%,-2.6%,25.1µM*,11.1%,3.5
COc1ccc(NC(=O)c2cc(-c3ccccc3)nc3c2cnn3C(C)C)cc1,0.1%,21.3%,8.91µM*,91.8%,6.5%,-1.2
Cc1cc(C)cc(NC(=O)C2CCCN(c3nnc(C)c4c(C)n(-c5ccccc5)nc34)C2)c1 (configuration not stated),nt,nt,nt,3.8%,nt,nt
Oc1cccc(-c2nc3ccccc3s2)c1,-0.2%,14.6%,-7.2%,-0.9%,?,-25.1
CCc1c(C)c2ccc(O)c(CN(C)C)c2oc1=O,0.0%,-5.3%,nt,-34.5%,-1.3%,-12.4
O=C(NCc1ccccn1)c1nn(-c2ccccc2Cl)nc1CO,nt,nt,nt,-0.8%,nt,nt
NC(=O)c1ccc(-c2ccc(Br)cc2)o1,-0.5%,-2.1%,-4.1%,28.2µM*,?,-3.2
Cc1c(C(=O)Nc2ccc(F)cc2)oc2ccc(S(=O)(=O)N3CCCCCC3)cc12,nt,nt,nt,-13.3%,nt,nt
N=C1S/C(=C\c2ccco2)C(=O)N1c1nccs1,5.7%,18.7%,7.94µM*,0.1%,2.5%,-26.9
Cc1nc(NCCO)c(C#N)c2c1COC(C)(C)C2,-0.1%,1.3%,-1.5%,22.4µM*,3.3%,19.9
O=C(CSc1nnc(-c2ccccc2)c(-c2ccccc2)n1)NCCc1ccccc1,nt,nt,nt,-0.8%,nt,nt
